This excerpt belongs to a sample that is enriched for the strongest signals.
Experiments:
Test in all cases: glycan array binding signal (z-score within array); higher = stronger binding
Conditions in all cases: glycan notation: IUPAC condensed, linker removed; mutation: Y54A
[1] = target: Fuc(a1-2)Gal(b1-4)GlcNAc(b1-2)Man
Summary of the method: (§1)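 Columns mapping to the same glycan were averaged after glycan names were converted to IUPAC-condensed notation. The data come from 3228 arrays in the Consortium for Functional Glycomics database, limited to those with an available protein sequence. Binding is reported as a within-array Z-score averaged across arrays of one protein sequence and across linkers.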

[2] = target: Fuc(a1-2)Gal(b1-4)GlcNAc(b1-3)Gal(b1-4)GlcNAc(b1-2)Man(a1-3)[Fuc(a1-2)Gal(b1-4)GlcNAc(b1-3)Gal(b1-4)GlcNAc(b1-2)Man(a1-6)]Man(b1-4)GlcNAc(b1-4)GlcNAc
Summary of the method: as §1

[3] = target: Fuc(a1-2)Gal6S(b1-3)GlcNAc
Summary of the method: as §1

[4] = target: Fuc(a1-2)[Gal(a1-3)]Gal(b1-3)GlcNAc(b1-6)GalNAc
Summary of the method: as §1

[5] = target: Fuc(a1-2)[GalNAc(a1-3)]Gal(b1-3)GalNAc(b1-3)Gal(a1-4)Gal(b1-4)Glc
Summary of the method: as §1

Fuc(b1-3)GlcNAc = target: Fuc(b1-3)GlcNAc
Summary of the method: as §1

[6] = target: Gal(a1-3)Gal(b1-4)GlcNAc(b1-2)Man(a1-3)[Gal(a1-3)Gal(b1-4)GlcNAc(b1-2)Man(a1-6)]Man(b1-4)GlcNAc(b1-4)GlcNAc
Summary of the method: as §1

[7] = target: Gal(a1-3)Gal(b1-4)GlcNAc(b1-6)GalNAc
Summary of the method: as §1

Gal(b1-3)Gal = target: Gal(b1-3)Gal
Summary of the method: as §1

[8] = target: Gal(b1-3)GlcNAc(b1-3)Gal(b1-3)GlcNAc
Summary of the method: as §1

[9] = target: Gal(b1-3)GlcNAc(b1-3)Gal(b1-4)Glc
Summary of the method: as §1

[10] = target: Gal(b1-3)[Fuc(a1-4)]GlcNAc(b1-2)Man
Summary of the method: as §1

[11] = target: Gal(b1-3)[Fuc(a1-4)]GlcNAc(b1-2)Man(a1-3)[Gal(b1-3)[Fuc(a1-4)]GlcNAc(b1-2)Man(a1-6)]Man(b1-4)GlcNAc(b1-4)[Fuc(a1-6)]GlcNAc
Summary of the method: as §1

[12] = target: Gal(b1-4)GlcNAc(b1-2)[Gal(b1-4)GlcNAc(b1-4)]Man(a1-3)[Gal(b1-4)GlcNAc(b1-2)[Gal(b1-4)GlcNAc(b1-6)]Man(a1-6)]Man(b1-4)GlcNAc(b1-4)GlcNAc
Summary of the method: as §1

[13] = target: Gal(b1-4)GlcNAc(b1-3)Gal(b1-4)GlcNAc(b1-3)Gal(b1-4)GlcNAc(b1-3)Gal(b1-4)GlcNAc(b1-2)Man(a1-3)[Gal(b1-4)GlcNAc(b1-3)Gal(b1-4)GlcNAc(b1-3)Gal(b1-4)GlcNAc(b1-3)Gal(b1-4)GlcNAc(b1-2)Man(a1-6)]Man(b1-4)GlcNAc(b1-4)GlcNAc
Summary of the method: as §1

[14] = target: Gal(b1-4)GlcNAc(b1-3)Gal(b1-4)GlcNAc(b1-3)Gal(b1-4)GlcNAc(b1-3)Gal(b1-4)GlcNAc(b1-3)Gal(b1-4)GlcNAc(b1-2)Man(a1-3)[Gal(b1-4)GlcNAc(b1-3)Gal(b1-4)GlcNAc(b1-3)Gal(b1-4)GlcNAc(b1-3)Gal(b1-4)GlcNAc(b1-3)Gal(b1-4)GlcNAc(b1-2)Man(a1-6)]Man(b1-4)GlcNAc(b1-4)[Fuc(a1-6)]GlcNAc
Summary of the method: as §1

[15] = target: Gal(b1-4)GlcNAc(b1-3)Gal(b1-4)GlcNAc(b1-3)Gal(b1-4)GlcNAc(b1-3)Gal(b1-4)GlcNAc(b1-3)Gal(b1-4)GlcNAc(b1-2)[Gal(b1-4)GlcNAc(b1-3)Gal(b1-4)GlcNAc(b1-3)Gal(b1-4)GlcNAc(b1-3)Gal(b1-4)GlcNAc(b1-3)Gal(b1-4)GlcNAc(b1-6)]Man(a1-6)[Gal(b1-4)GlcNAc(b1-3)Gal(b1-4)GlcNAc(b1-3)Gal(b1-4)GlcNAc(b1-3)Gal(b1-4)GlcNAc(b1-3)Gal(b1-4)GlcNAc(b1-2)Man(a1-3)]Man(b1-4)GlcNAc(b1-4)[Fuc(a1-6)]GlcNAc
Summary of the method: as §1

[16] = target: Gal(b1-4)GlcNAc(b1-3)Gal(b1-4)GlcNAc(b1-3)[Gal(b1-4)GlcNAc(b1-3)Gal(b1-4)GlcNAc(b1-6)]GalNAc
Summary of the method: as §1

Gal(b1-6)Gal = target: Gal(b1-6)Gal
Summary of the method: as §1

[17] = target: Gal3S(b1-4)[Fuc(a1-3)]GlcNAc6S
Summary of the method: as §1

Gal3S6S(b1-4)GlcNAc6S = target: Gal3S6S(b1-4)GlcNAc6S
Summary of the method: as §1

Gal4S6S(b1-4)GlcNAc = target: Gal4S6S(b1-4)GlcNAc
Summary of the method: as §1

Gal6S(b1-4)GlcNAc = target: Gal6S(b1-4)GlcNAc
Summary of the method: as §1

[18] = target: GalNAc(b1-3)Gal(a1-4)Gal(b1-4)GlcNAc(b1-3)Gal(b1-4)Glc
Summary of the method: as §1

GalNAc(b1-3)GalNAc = target: GalNAc(b1-3)GalNAc
Summary of the method: as §1

B1: CBP21 (Serratia marcescens), O83009 (protein)
chain: MNKTSRTLLSLGLLSAAMFGVSQQANAHGYVESPASRAYQCKLQLNTQCGSVQAEPQSVEGLKGFPQAGPADGHIASADKSTFFELDQQTPTRWNKLNLKTGPNSFTWKLTARHSTTSWRYFITKPNWDASQPLTRASFDLTPFCQFNDGGAIPAAQVTHQCNIPADRSGSHVILAVWDIADTANAFYQAIDVNLSK
glycan array binding signal (z-score) [1]: -0.872 | glycan array binding signal (z-score) [2]: 2.34 | glycan array binding signal (z-score) [3]: 4.33 | glycan array binding signal (z-score) [4]: -0.403 | glycan array binding signal (z-score) [5]: -0.164 | glycan array binding signal (z-score) (Fuc(b1-3)GlcNAc): -0.276 | glycan array binding signal (z-score) [6]: -0.395 | glycan array binding signal (z-score) [7]: 1.24 | glycan array binding signal (z-score) (Gal(b1-3)Gal): -0.635 | glycan array binding signal (z-score) [8]: 0.339 | glycan array binding signal (z-score) [9]: 1.22 | glycan array binding signal (z-score) [10]: 0.608 | glycan array binding signal (z-score) [11]: 0.588 | glycan array binding signal (z-score) [12]: 0.113 | glycan array binding signal (z-score) [13]: 0.181 | glycan array binding signal (z-score) [14]: 5.09 | glycan array binding signal (z-score) [15]: 1.3 | glycan array binding signal (z-score) [16]: -0.31 | glycan array binding signal (z-score) (Gal(b1-6)Gal): -0.809 | glycan array binding signal (z-score) [17]: -0.109 | glycan array binding signal (z-score) (Gal3S6S(b1-4)GlcNAc6S): 4.88 | glycan array binding signal (z-score) (Gal4S6S(b1-4)GlcNAc): 0.517 | glycan array binding signal (z-score) (Gal6S(b1-4)GlcNAc): 4.2 | glycan array binding signal (z-score) [18]: -0.857 | glycan array binding signal (z-score) (GalNAc(b1-3)GalNAc): -0.995
